# Only a selection was taken, and the strongest signals are over-represented in it overall.
# B1: Agalectin (Anopheles gambiae) (protein)
# chain: MSNRPFTAKFPRYPENGDEVFIRGKLKDDAKSFSVNFCLPRPAQVAEHQTPPYIALHFKTIYDERDDTSRVVLNWKNLQWQQEEVLDNYWHVDRSQTFRVVFRLHEDCIKVFVNSVDHPPDYQFPVQLPLDQIESIELWDDVEHVEEISFRYDNGNSY
# What was measured:
# Assay in all cases: glycan array binding signal (z-score within array); higher = stronger binding
# Details in all cases: glycan notation: IUPAC condensed, linker removed
# [1] = target: Fuc(a1-2)Gal(b1-3)GlcNAc(b1-2)Man(a1-3)[Fuc(a1-2)Gal(b1-3)GlcNAc(b1-2)Man(a1-6)]Man(b1-4)GlcNAc(b1-4)GlcNAc
# Summary of the method: (§1)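 The Consortium for Functional Glycomics database supplied 3228 glycan arrays, of which those lacking an available protein sequence were dropped. The binding signal, a within-array Z-score, was averaged across arrays of the same protein sequence and across linkers. Negative scores can be read as non-binding.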
# [2] = target: Fuc(a1-2)Gal(b1-3)GlcNAc(b1-3)[Fuc(a1-2)Gal(b1-3)GlcNAc(b1-6)]GalNAc
# Summary of the method: as §1
# [3] = target: Fuc(a1-2)Gal(b1-4)GlcNAc(b1-3)Gal(b1-4)GlcNAc(b1-2)Man(a1-3)[Fuc(a1-2)Gal(b1-4)GlcNAc(b1-3)Gal(b1-4)GlcNAc(b1-2)Man(a1-6)]Man(b1-4)GlcNAc(b1-4)GlcNAc
# Summary of the method: as §1
# [4] = target: Fuc(a1-2)Gal(b1-4)GlcNAc(b1-3)[Fuc(a1-2)Gal(b1-4)GlcNAc(b1-6)]GalNAc
# Summary of the method: as §1
# [5] = target: Fuc(a1-2)Gal(b1-4)GlcNAc6S
# Summary of the method: as §1
# [6] = target: Fuc(a1-2)Gal6S(b1-3)GlcNAc6S
# Summary of the method: as §1
# [7] = target: Fuc(a1-2)[GalNAc(a1-3)]Gal(b1-4)GlcNAc(b1-6)GalNAc
# Summary of the method: as §1
# [8] = target: Fuc(a1-2)[GalNAc(a1-3)]Gal(b1-4)[Fuc(a1-3)]GlcNAc(b1-3)GalNAc
# Summary of the method: as §1
# Fuc(a1-3)GlcNAc = target: Fuc(a1-3)GlcNAc
# Summary of the method: as §1
# [9] = target: Fuc(a1-3)[Gal(b1-4)]Glc6S
# Summary of the method: as §1
# [10] = target: Fuc(a1-3)[Gal(b1-4)]GlcNAc6S
# Summary of the method: as §1
# [11] = target: Fuc(a1-3)[Gal3S(b1-4)]GlcNAc6S
# Summary of the method: as §1
# [12] = target: Gal(a1-3)Gal(b1-4)[Fuc(a1-3)]GlcNAc
# Summary of the method: as §1
# Gal(b1-3)GalNAc = target: Gal(b1-3)GalNAc
# Summary of the method: as §1
# [13] = target: Gal(b1-3)GalNAc(a1-3)[Fuc(a1-2)]Gal(b1-4)Glc
# Summary of the method: as §1
# [14] = target: Gal(b1-3)GlcNAc(b1-2)Man(a1-3)[Gal(b1-3)GlcNAc(b1-2)Man(a1-6)]Man(b1-4)GlcNAc(b1-4)GlcNAc
# Summary of the method: as §1
# [15] = target: Gal(b1-3)GlcNAc(b1-3)Gal(b1-4)GlcNAc
# Summary of the method: as §1
# [16] = target: Gal(b1-3)GlcNAc(b1-3)Gal(b1-4)GlcNAc(b1-2)[Gal(b1-3)GlcNAc(b1-3)Gal(b1-4)GlcNAc(b1-6)]Man(a1-6)[Gal(b1-3)GlcNAc(b1-3)Gal(b1-4)GlcNAc(b1-2)Man(a1-3)]Man(b1-4)GlcNAc(b1-4)[Fuc(a1-6)]GlcNAc
# Summary of the method: as §1
# [17] = target: Gal(b1-3)GlcNAc(b1-6)[Gal(b1-3)]GalNAc
# Summary of the method: as §1
# Gal(b1-3)GlcNAc6S = target: Gal(b1-3)GlcNAc6S
# Summary of the method: as §1
# [18] = target: Gal(b1-3)[Neu5Ac(b2-6)]GalNAc
# Summary of the method: as §1
# [19] = target: Gal(b1-4)GlcNAc(b1-2)Man(a1-6)[GlcNAc(b1-2)Man(a1-3)]Man(b1-4)GlcNAc(b1-4)GlcNAc
# Summary of the method: as §1
# [20] = target: Gal(b1-4)GlcNAc(b1-3)Gal(b1-4)GlcNAc(b1-3)Gal(b1-4)GlcNAc(b1-2)Man(a1-3)[Gal(b1-4)GlcNAc(b1-3)Gal(b1-4)GlcNAc(b1-3)Gal(b1-4)GlcNAc(b1-2)Man(a1-6)]Man(b1-4)GlcNAc(b1-4)GlcNAc
# Summary of the method: as §1
# [21] = target: Gal(b1-4)GlcNAc(b1-3)Gal(b1-4)GlcNAc(b1-3)Gal(b1-4)GlcNAc(b1-3)Gal(b1-4)GlcNAc(b1-2)Man(a1-3)[Gal(b1-4)GlcNAc(b1-3)Gal(b1-4)GlcNAc(b1-3)Gal(b1-4)GlcNAc(b1-3)Gal(b1-4)GlcNAc(b1-2)Man(a1-6)]Man(b1-4)GlcNAc(b1-4)[Fuc(a1-6)]GlcNAc
# Summary of the method: as §1
# [22] = target: Gal(b1-4)GlcNAc(b1-3)Gal(b1-4)GlcNAc(b1-3)Gal(b1-4)GlcNAc(b1-3)Gal(b1-4)GlcNAc(b1-2)[Gal(b1-4)GlcNAc(b1-3)Gal(b1-4)GlcNAc(b1-3)Gal(b1-4)GlcNAc(b1-3)Gal(b1-4)GlcNAc(b1-6)]Man(a1-6)[Gal(b1-4)GlcNAc(b1-3)Gal(b1-4)GlcNAc(b1-3)Gal(b1-4)GlcNAc(b1-3)Gal(b1-4)GlcNAc(b1-2)Man(a1-3)]Man(b1-4)GlcNAc(b1-4)[Fuc(a1-6)]GlcNAc
# Summary of the method: as §1
# [23] = target: Gal(b1-4)GlcNAc(b1-3)GalNAc
# Summary of the method: as §1
# Gal(b1-6)Gal = target: Gal(b1-6)Gal
# Summary of the method: as §1
binder,measurement,setting,value
B1,glycan array binding signal (z-score),[1],5.71
same,glycan array binding signal (z-score),[2],4.19
same,glycan array binding signal (z-score),[3],-0.148
same,glycan array binding signal (z-score),[4],-0.321
same,glycan array binding signal (z-score),[5],-0.769
same,glycan array binding signal (z-score),[6],-0.208
same,glycan array binding signal (z-score),[7],0.074
same,glycan array binding signal (z-score),[8],-0.12
same,glycan array binding signal (z-score),Fuc(a1-3)GlcNAc,-1.07
same,glycan array binding signal (z-score),[9],-0.632
same,glycan array binding signal (z-score),[10],0.34
same,glycan array binding signal (z-score),[11],-0.759
same,glycan array binding signal (z-score),[12],-0.066
same,glycan array binding signal (z-score),Gal(b1-3)GalNAc,-0.47
same,glycan array binding signal (z-score),[13],-0.559
same,glycan array binding signal (z-score),[14],1.66
same,glycan array binding signal (z-score),[15],-0.854
same,glycan array binding signal (z-score),[16],3.14
same,glycan array binding signal (z-score),[17],-1.37
same,glycan array binding signal (z-score),Gal(b1-3)GlcNAc6S,-1.14
same,glycan array binding signal (z-score),[18],0.408
same,glycan array binding signal (z-score),[19],-0.688
same,glycan array binding signal (z-score),[20],2.89
same,glycan array binding signal (z-score),[21],3.26
same,glycan array binding signal (z-score),[22],-0.07
same,glycan array binding signal (z-score),[23],-0.509
same,glycan array binding signal (z-score),Gal(b1-6)Gal,-1.18
